Bioassay records (PubChem)
Calb FLC – C. albicans growth modulation with fluconazole; C. albicans CaCi-2 (fluconazole-resistant clinical isolate) + fluconazole, Alamar Blue growth, 48 h; growth inhibition, % (concentration not given with the values); hit rate 0.57% among 300,000;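 active = growth inhibition above about 58% in most replicates, limit read from the data, passing the limit was not always enough; inconclusive = exactly half the replicates above a set limit; inactive = most replicates below a set limit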;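 also: all wells also contain fluconazole at 8 µg/ml as a sub-toxic cotreatment; 0% = median of DMSO wells and 100% = median of geldanamycin control wells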
697 NFkB inh – lowers PMA/ionomycin-induced NF-kB signal in 697 B cells; 697 B-cell NF-kB luciferase reporter, 16 h; inhibition, % at 4 µM; AID 435022; hit rate 0.33% among 330,000; in the data active = inhibition above about 35%
Beta apoptosis – beta cell apoptosis inhibition | INS-1E cytokine-induced death, ATP luminescence, 48 h; percent of positive-control rescue, neutral wells zero | protection from apoptosis, % (concentration not given with the values) | hit rate 0.8% among 300,000 | AID 435005;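 active = Every replicate reaches about 75%, or at least half do and their mean reaches it too, limit read from the data; inconclusive = At least half of replicates reach the limit but their mean does not; inactive = Under half of replicates reach the limit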;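 also: 0% = cytokine-treated negative control wells and 100% = positive control rescue; higher means more ATP so stronger rescue from cytokine killing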
Shn3 3UTR inh – Schnurri-3 reporter inhibition in Clone20 osteoblasts | Clone20 osteoblast Shn3 3'UTR firefly luciferase, 24 h | inhibition, % at 12.5 µM | hit rate 0.52% among 360,000 | AID 588674;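 active = mean inhibition of at least 75% with every replicate also reaching 75%; inconclusive = mean inhibition at least 75% but some replicate below; inactive = mean inhibition below 75%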;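 also: 0% = median of neutral control wells and 100% = pilot-screen positive control compound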
Jurkat NFkB inh – lowers PMA/ionomycin-induced NF-kB signal in Jurkat cells | PMA/ionomycin-induced NF-kB luciferase reporter, luminescence | inhibition, % at 4 µM | hit rate 0.53% among 330,000 | AID 435003; in the data active = inhibition above about 50%
Numbers without * were called inactive. This is a sample that favours compounds with a hit; in the whole collection about 2% have one here.

How did O=C(Nc1nc(-c2ccccn2)cs1)c1cc2ccccc2o1 do in these assays?
Calb FLC: 99*; 697 NFkB inh: -21; Beta apoptosis: 2; Shn3 3UTR inh: -13; Jurkat NFkB inh: -20

What do the screens show for `Cc1cc2nc(-c3ccc(SCc4ccc(C(=O)O)cc4)nc3)[nH]c2cc1C`?
Calb FLC: 8; Beta apoptosis: 6; Shn3 3UTR inh: -2

How did O=C(N/N=C/c1cc([N+](=O)[O-])ccc1O)c1c[nH]c2ccccc12 do in these assays?
Calb FLC: 2; 697 NFkB inh: -20; Beta apoptosis: 78*; Shn3 3UTR inh: -2; Jurkat NFkB inh: 4

How did CC(Sc1nc2ccccc2c(=O)n1C)C(=O)N(C)C1CCCCC1 (configuration not stated) do in these assays?
Calb FLC: -6; 697 NFkB inh: -51; Beta apoptosis: 50; Shn3 3UTR inh: 88*; Jurkat NFkB inh: 23

What do the screens show for `COc1ccc(CCNC(=O)CSc2nc3scc(-c4ccccc4)c3c(=O)[nH]2)cc1`?
697 NFkB inh: 5; Beta apoptosis: 1; Shn3 3UTR inh: 1; Jurkat NFkB inh: -7

Results for Cc1onc(-c2ccccc2)c1C(=O)N1CCN(c2ccccc2F)CC1 ?
Calb FLC: 12; 697 NFkB inh: 10; Shn3 3UTR inh: -21; Jurkat NFkB inh: 6

Results for c1csc(C(c2nnnn2C2CCCCC2)N2CCCC3(CCCCC3)C2)c1 (configuration not stated) ?
Calb FLC: 11; 697 NFkB inh: 2; Beta apoptosis: -8; Shn3 3UTR inh: 36; Jurkat NFkB inh: 3

What do the screens show for `CNC(=O)c1c(NC(=O)C2=COCCO2)sc2c1CCN(C(=O)OC)C2`?
Calb FLC: 4; 697 NFkB inh: 14; Shn3 3UTR inh: 0; Jurkat NFkB inh: 10

Results for COc1ccc(C(=O)N/N=C(\c2ccccc2)c2ccccn2)cc1 ?
Calb FLC: 17; Beta apoptosis: 113*; Shn3 3UTR inh: 87*

What do the screens show for `CC(C)(C)n1nnnc1C(c1cccs1)N1CCCC2(CCCCC2)C1` (configuration not stated)?
Calb FLC: inconclusive; 697 NFkB inh: 8; Beta apoptosis: -3; Shn3 3UTR inh: 85*; Jurkat NFkB inh: -10

How did CCOc1cc(C(=O)CSc2nnc(CNc3ccc(Cl)cc3)o2)ccc1NC(=O)CC do in these assays?
Calb FLC: -11; 697 NFkB inh: -24; Beta apoptosis: 67; Shn3 3UTR inh: 84*; Jurkat NFkB inh: 24

Results for CCOc1ccc(/C=C/C(=O)c2cc(Br)ccc(=O)c2O)cc1 ?
Beta apoptosis: 2; Shn3 3UTR inh: -3

How did Cn1c(Cl)c(/C=N/OC(=O)c2ccccc2Cl)c2ccccc21 do in these assays?
Calb FLC: 2; 697 NFkB inh: 17; Beta apoptosis: -6; Shn3 3UTR inh: -25; Jurkat NFkB inh: -7

Results for O=[N+]([O-])c1ccc(-n2cnc3ccccc32)c([N+](=O)[O-])c1 ?
Calb FLC: -2; 697 NFkB inh: 23; Beta apoptosis: 118*; Shn3 3UTR inh: -12; Jurkat NFkB inh: -10

What do the screens show for `CCCCCC(=O)NNC(=S)NC(=O)c1ccccc1[N+](=O)[O-]`?
Calb FLC: -4; 697 NFkB inh: -6; Beta apoptosis: 2; Shn3 3UTR inh: 9; Jurkat NFkB inh: -18

How did O=C(NC(Nc1nc2ccc([N+](=O)[O-])cc2s1)(C(F)(F)F)C(F)(F)F)c1cccnc1 do in these assays?
Calb FLC: 34; 697 NFkB inh: -18; Beta apoptosis: 119*; Shn3 3UTR inh: 83; Jurkat NFkB inh: 13

How did CNC(=S)N1N=C(c2ccccc2)CC1c1ccccc1Cl (configuration not stated) do in these assays?
Calb FLC: 65*; 697 NFkB inh: 7; Beta apoptosis: 21; Shn3 3UTR inh: 28; Jurkat NFkB inh: 32

How did CC(Sc1ccc(Cl)cc1)C(=O)NNC(=O)c1ccco1 (configuration not stated) do in these assays?
697 NFkB inh: 8; Beta apoptosis: 2; Shn3 3UTR inh: -1; Jurkat NFkB inh: 4

What do the screens show for `c1coc(CNc2nc3ccccc3s2)c1`?
Calb FLC: -6; 697 NFkB inh: -117; Beta apoptosis: -7; Shn3 3UTR inh: -14; Jurkat NFkB inh: -114

How did C=C1CCc2c([nH]c3ccc(OCC(C)C)cc23)C1=O do in these assays?
Calb FLC: 4; 697 NFkB inh: 1; Beta apoptosis: 139*; Shn3 3UTR inh: 81; Jurkat NFkB inh: -14

How did CC(=NNC(=S)N1CC2CCC(CC2)C1)c1cnccn1 do in these assays?
Shn3 3UTR inh: 84*

How did Cc1ccc2nc(NC(=O)c3cc(-c4ccco4)nc4ccccc34)sc2c1 do in these assays?
Calb FLC: -4; 697 NFkB inh: -18; Beta apoptosis: 1; Shn3 3UTR inh: 2; Jurkat NFkB inh: -7

What do the screens show for `C[N+]1(CC(=O)OC2CCCCCCCCCCC2)CCCC1`?
Calb FLC: 99*; 697 NFkB inh: -7; Beta apoptosis: 5; Shn3 3UTR inh: -3; Jurkat NFkB inh: -2

Results for COCCCC1CCN(Cc2cn[nH]c2-c2cc(OC)c(OC)c(OC)c2)CC1 ?
Calb FLC: -3; 697 NFkB inh: 23; Beta apoptosis: 0; Shn3 3UTR inh: -8; Jurkat NFkB inh: -10

What do the screens show for `O=C(c1ccccc1)c1c2c(cc3sc4ccccc4[n+]13)-c1cccc3cccc-2c13`?
Beta apoptosis: 98*; Shn3 3UTR inh: 78

How did Cc1noc(C)c1S(=O)(=O)Nc1ccc2c(c1)CC(=O)N([C@H](C)CO)C[C@H](C)[C@H](CN(C)S(=O)(=O)c1ccc(F)cc1)O2 do in these assays?
697 NFkB inh: 11; Beta apoptosis: 1; Shn3 3UTR inh: -8; Jurkat NFkB inh: 4

Results for CCOc1cc(NC(=O)c2ccco2)c(OCC)cc1NC(=O)c1cc(OC)c(OC)c(OC)c1 ?
Calb FLC: -10; 697 NFkB inh: 33; Beta apoptosis: 27; Shn3 3UTR inh: 71; Jurkat NFkB inh: 46

Results for OCCNc1nc(Nc2ccc(Cl)cc2)nc(N2CCCC2)n1 ?
Calb FLC: 3; 697 NFkB inh: -14; Beta apoptosis: 4; Shn3 3UTR inh: 87*; Jurkat NFkB inh: -7

What do the screens show for `CCN1CCC(O)(C(C(=O)O)c2ccccc2)CC1` (configuration not stated)?
Shn3 3UTR inh: 6

Results for COc1ccc(CN2CCNC(=O)C2CC(=O)NCCCC2CCCC2)c(F)c1 (configuration not stated) ?
Calb FLC: -16; 697 NFkB inh: -10; Beta apoptosis: -10; Shn3 3UTR inh: -4; Jurkat NFkB inh: 10

What do the screens show for `COCCN(C(=O)COC(=O)Cc1coc2cc(C)ccc12)c1c(N)n(Cc2ccccc2)c(=O)[nH]c1=O`?
Calb FLC: 6; 697 NFkB inh: -9; Beta apoptosis: 0; Shn3 3UTR inh: -4; Jurkat NFkB inh: -9
